Measurements as given in the supplement of paper PMC11732987, “Enantioselective OTUD7B fragment discovery through chemoproteomics screening and high-throughput optimisation” (Communications Chemistry, 2025).

Experiments:
Assay in all cases: log2 ratio of Biotin-Ahx-Ub-VS probe labelling (fragment/DMSO); higher = less target engagement (more negative = stronger competition), active = hit call of the paper (q ≤ 0.05, log2 ratio ≤ -1)
Conditions in all cases: compound concentration: 200 uM; treatment time: 3 h
USP34 = USP34 (UniProt Q70CQ2)
USP34, sequence (Q70CQ2 whole entry, the tested form may be a part): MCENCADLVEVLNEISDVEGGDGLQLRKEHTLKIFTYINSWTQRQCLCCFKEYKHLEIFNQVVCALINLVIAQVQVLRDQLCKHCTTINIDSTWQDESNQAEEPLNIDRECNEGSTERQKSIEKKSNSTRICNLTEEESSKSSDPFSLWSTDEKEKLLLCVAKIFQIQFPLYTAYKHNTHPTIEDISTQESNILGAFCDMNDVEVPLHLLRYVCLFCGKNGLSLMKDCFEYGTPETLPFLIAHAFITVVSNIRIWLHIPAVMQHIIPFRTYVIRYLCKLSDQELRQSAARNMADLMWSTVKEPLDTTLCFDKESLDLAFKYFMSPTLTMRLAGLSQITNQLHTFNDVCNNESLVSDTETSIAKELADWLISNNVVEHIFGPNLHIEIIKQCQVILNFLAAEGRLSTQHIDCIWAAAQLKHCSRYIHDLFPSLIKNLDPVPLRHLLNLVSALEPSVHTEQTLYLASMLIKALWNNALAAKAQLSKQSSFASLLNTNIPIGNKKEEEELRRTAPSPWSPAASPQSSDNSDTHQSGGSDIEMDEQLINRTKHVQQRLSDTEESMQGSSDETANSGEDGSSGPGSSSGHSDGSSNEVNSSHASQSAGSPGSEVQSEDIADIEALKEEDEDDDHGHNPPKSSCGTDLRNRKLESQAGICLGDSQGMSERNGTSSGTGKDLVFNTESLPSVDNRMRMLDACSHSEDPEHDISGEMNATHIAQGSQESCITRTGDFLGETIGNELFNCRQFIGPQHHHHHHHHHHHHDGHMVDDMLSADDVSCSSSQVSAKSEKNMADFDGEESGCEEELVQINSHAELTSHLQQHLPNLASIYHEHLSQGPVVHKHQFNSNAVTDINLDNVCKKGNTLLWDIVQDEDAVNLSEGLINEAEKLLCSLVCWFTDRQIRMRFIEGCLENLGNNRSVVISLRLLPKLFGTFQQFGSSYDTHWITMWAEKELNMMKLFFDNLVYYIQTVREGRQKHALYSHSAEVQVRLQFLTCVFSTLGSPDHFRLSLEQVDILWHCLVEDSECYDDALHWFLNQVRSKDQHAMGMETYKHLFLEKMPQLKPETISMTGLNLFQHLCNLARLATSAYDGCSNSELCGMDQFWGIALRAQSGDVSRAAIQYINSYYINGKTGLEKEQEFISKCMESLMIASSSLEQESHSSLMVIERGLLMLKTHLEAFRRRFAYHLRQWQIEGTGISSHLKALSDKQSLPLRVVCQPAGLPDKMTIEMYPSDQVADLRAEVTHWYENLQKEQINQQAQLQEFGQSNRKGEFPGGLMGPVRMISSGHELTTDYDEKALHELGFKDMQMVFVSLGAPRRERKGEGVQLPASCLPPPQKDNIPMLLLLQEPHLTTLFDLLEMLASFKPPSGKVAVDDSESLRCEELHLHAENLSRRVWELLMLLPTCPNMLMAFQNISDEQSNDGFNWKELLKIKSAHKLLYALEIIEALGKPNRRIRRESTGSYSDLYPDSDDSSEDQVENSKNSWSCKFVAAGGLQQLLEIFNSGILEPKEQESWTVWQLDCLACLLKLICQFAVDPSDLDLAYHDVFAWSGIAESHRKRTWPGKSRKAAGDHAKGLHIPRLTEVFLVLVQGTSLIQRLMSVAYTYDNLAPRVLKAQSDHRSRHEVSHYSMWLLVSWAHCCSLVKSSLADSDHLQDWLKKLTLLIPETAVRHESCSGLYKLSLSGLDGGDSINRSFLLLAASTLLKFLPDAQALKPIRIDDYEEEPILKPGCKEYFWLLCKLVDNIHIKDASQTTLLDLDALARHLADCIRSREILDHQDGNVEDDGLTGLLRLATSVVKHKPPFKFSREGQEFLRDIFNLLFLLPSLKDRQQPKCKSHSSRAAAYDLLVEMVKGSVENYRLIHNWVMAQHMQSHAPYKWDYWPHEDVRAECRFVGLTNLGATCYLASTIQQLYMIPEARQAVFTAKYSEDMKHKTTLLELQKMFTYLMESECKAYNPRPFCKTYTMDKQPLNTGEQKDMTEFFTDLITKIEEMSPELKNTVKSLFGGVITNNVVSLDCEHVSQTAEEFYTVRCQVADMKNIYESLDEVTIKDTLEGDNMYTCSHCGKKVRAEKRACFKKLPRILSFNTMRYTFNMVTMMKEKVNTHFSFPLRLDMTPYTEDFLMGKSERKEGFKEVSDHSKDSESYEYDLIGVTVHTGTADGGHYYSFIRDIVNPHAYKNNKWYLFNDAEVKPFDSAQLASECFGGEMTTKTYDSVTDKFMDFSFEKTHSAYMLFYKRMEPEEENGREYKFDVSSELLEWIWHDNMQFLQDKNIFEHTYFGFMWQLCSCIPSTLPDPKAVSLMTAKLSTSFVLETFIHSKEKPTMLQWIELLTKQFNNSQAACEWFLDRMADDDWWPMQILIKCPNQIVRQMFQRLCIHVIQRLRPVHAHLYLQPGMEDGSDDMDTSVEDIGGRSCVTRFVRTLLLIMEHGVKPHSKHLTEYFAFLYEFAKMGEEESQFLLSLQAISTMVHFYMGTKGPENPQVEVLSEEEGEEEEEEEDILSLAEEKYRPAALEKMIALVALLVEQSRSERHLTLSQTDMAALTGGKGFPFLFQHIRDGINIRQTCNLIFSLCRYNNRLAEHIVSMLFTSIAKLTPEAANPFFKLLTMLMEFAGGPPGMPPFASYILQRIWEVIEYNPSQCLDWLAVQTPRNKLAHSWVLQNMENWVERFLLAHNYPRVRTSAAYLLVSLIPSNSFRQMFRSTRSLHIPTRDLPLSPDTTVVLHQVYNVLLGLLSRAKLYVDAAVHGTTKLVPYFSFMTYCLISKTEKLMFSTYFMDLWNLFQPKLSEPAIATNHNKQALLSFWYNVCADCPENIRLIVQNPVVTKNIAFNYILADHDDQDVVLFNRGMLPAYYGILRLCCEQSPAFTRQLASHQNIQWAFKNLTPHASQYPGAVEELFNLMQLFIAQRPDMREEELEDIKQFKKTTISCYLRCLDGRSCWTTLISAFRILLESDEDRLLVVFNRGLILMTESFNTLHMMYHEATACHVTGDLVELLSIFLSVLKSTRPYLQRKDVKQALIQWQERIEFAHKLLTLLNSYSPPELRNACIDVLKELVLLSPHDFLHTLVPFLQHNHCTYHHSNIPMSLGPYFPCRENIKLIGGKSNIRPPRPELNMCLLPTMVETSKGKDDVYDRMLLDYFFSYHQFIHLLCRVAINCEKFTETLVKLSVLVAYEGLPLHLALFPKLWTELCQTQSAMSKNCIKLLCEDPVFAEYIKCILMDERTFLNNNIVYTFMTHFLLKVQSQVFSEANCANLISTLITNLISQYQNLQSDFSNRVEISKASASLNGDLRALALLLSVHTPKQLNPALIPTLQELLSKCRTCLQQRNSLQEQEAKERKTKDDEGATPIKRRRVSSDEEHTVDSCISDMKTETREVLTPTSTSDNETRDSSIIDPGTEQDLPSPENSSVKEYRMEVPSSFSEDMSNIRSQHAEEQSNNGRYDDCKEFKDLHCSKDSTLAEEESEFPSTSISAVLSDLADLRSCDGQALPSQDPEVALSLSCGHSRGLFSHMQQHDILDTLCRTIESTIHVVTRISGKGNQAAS
Outline: (§1)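 Labelling with Biotin-Ahx-Ub-VS (0.5 µM final, 1 h) followed a 3 h triplicate treatment of HEK293T lysate (495 µg per sample, Tris/CHAPS/IGEPAL buffer with protease inhibitors) with fragment at 200 µM or vehicle. Labelled DUBs were NeutrAvidin-enriched, digested with LysC and trypsin, and run by diaPASEF LC-MS/MS. The values, average log2 fragment/vehicle ratios by unpaired t-test, come from global-median-normalised Spectronaut label-free quantities. Proteins with ≥2 unique peptides were used.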

USP36 = molecular target: T1, USP36 (UniProt Q9P275)
T1 sequence (whole entry): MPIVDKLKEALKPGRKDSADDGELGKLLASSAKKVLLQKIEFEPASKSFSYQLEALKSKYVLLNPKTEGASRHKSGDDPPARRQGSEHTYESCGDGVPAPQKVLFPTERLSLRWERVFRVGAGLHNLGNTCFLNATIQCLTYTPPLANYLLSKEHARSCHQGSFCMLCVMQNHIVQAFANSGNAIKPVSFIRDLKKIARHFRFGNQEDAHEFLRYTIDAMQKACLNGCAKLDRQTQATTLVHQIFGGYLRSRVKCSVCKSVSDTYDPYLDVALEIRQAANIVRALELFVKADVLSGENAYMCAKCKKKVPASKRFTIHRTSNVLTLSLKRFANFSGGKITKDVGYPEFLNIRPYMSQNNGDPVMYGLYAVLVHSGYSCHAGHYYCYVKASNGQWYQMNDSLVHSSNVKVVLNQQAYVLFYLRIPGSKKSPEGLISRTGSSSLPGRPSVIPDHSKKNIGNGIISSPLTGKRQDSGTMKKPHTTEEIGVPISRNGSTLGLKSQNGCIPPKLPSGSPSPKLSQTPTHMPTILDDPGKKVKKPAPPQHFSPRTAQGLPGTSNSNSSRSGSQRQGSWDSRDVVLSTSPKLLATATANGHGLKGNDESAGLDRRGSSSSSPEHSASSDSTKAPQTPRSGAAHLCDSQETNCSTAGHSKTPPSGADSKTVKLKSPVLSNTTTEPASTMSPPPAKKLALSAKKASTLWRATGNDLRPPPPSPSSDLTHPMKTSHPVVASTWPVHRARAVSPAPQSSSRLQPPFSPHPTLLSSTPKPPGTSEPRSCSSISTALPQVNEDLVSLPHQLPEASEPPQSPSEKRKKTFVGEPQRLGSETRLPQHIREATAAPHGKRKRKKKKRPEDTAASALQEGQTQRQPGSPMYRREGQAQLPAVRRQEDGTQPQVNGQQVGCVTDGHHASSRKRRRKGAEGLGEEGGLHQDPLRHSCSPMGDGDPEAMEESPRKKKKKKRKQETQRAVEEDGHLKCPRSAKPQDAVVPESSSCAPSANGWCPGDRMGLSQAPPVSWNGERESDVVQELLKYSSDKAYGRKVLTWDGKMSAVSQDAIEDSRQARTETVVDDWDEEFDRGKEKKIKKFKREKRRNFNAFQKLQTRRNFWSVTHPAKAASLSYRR
Outline: as §1

USP38 = molecular target: T2, USP38 (UniProt Q8NB14)
T2 sequence (whole entry): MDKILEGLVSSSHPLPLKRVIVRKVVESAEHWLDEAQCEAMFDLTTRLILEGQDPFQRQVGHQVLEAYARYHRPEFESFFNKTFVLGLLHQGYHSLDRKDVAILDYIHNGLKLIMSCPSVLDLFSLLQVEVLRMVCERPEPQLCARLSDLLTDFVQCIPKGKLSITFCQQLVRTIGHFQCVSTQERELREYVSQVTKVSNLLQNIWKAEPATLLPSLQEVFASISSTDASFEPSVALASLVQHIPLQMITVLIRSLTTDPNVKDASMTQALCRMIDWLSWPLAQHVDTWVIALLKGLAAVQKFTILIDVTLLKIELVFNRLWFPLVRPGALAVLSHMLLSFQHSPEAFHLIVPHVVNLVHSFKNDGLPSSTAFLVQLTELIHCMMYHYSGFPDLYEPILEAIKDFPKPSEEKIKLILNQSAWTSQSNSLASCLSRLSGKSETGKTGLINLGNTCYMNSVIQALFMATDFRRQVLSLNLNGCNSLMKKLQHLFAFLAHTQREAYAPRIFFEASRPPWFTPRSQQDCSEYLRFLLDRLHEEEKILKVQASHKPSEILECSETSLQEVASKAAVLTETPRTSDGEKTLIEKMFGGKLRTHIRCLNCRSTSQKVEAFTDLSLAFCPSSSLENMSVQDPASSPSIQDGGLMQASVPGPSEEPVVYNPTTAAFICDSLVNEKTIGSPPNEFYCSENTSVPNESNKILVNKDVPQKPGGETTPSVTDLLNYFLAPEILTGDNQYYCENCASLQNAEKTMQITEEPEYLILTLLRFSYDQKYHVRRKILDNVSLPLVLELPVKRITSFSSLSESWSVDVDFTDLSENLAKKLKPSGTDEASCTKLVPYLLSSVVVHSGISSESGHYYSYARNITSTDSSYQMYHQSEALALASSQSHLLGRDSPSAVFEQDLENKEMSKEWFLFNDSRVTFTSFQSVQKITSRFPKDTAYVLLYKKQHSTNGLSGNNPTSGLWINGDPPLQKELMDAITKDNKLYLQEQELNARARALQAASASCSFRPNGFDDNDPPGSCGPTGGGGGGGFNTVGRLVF
Outline: as §1

USP39 = molecular target: T3, USP39 (UniProt Q53GS9)
T3 sequence (whole entry): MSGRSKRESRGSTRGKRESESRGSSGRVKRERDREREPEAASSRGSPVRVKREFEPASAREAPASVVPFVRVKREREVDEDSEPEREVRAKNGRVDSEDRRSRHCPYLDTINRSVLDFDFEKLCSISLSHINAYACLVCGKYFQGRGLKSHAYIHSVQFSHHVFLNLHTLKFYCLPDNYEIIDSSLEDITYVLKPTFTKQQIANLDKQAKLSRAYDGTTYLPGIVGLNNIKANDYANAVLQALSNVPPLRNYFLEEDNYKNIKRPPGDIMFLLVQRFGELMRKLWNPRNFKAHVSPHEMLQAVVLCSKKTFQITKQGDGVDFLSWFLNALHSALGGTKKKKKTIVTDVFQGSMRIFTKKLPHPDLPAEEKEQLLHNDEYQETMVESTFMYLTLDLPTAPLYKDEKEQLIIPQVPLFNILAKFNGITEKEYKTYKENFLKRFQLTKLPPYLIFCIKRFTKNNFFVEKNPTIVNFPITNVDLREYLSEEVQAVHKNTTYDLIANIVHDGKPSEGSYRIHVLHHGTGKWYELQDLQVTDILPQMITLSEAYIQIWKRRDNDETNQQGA
Outline: as §1

USP4 = molecular target: T4, USP4 (UniProt Q13107)
T4 sequence (whole entry): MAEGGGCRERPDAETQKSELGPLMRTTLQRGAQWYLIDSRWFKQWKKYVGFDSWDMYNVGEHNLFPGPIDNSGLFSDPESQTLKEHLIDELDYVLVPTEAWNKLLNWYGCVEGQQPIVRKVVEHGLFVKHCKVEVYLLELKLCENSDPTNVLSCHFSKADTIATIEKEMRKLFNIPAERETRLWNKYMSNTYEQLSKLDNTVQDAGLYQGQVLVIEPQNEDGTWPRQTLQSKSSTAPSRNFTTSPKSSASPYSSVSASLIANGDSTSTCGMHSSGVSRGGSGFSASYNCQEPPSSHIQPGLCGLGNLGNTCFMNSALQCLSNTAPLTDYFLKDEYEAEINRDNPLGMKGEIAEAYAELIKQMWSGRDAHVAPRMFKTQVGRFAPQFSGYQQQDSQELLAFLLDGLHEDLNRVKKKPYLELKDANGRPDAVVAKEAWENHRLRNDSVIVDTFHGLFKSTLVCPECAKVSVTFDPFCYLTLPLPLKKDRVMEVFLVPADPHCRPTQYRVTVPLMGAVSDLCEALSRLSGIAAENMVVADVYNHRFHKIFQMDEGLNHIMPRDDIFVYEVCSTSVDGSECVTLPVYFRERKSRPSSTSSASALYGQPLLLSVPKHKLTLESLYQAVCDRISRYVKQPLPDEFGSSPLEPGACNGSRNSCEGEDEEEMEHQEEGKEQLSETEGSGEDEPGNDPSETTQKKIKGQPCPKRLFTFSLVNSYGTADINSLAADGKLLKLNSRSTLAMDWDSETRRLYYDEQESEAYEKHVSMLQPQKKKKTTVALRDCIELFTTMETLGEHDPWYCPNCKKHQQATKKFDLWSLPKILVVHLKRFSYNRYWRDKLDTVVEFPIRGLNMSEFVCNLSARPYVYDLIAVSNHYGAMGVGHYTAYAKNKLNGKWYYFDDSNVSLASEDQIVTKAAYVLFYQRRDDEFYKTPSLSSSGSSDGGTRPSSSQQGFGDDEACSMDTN
Outline: as §1

Measured: log2 ratio of Biotin-Ahx-Ub-VS probe labelling

CN(C)C(=O)c1ccc(NC(=O)CCl)cc1
inactive: USP34 -0.218 | USP36 0.00972 | USP38 -0.0389 | USP39 0.0586 | USP4 -0.323
